Experimental findings from PubChem BioAssay (NCI) are described below.

The panel holds about 83,000 compounds, 20% with a hit somewhere; the sample as a whole holds those more often.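 Growth was measured after 48 h exposure to one concentration of compound in 96-well plates. Values under 10 count as active.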 Values without a mark were called inactive. Active and inactive are the calls of the source.

Assay in all cases: NCI-60 one-dose screen, 48 h (100 = growth as untreated, 0 = no growth, -100 = all killed)
One test relates to NCI-H23 lung. The following applies: 10 µM unless noted.
In the next test the test system is NCI-H226 lung. The settings on record: 10 µM unless noted.
The next test relates to NCI-H322M lung. The settings on record: 10 µM unless noted.
The subject of the next test is HOP-62 NSCLC. The following applies: 10 µM unless noted.
For the next test, the system named is NCI-H460 lung. The following applies: 10 µM unless noted.
Another test deals with HOP-92 NSCLC. The settings on record: 10 µM unless noted.
Another test relates to A549/ATCC NSCLC. The following applies: 10 µM unless noted.
In another test the test system is 786-0 renal. The settings on record: 10 µM unless noted.
The subject of a further test is DU-145 prostate. The settings on record: 10 µM unless noted.
The subject of the next test is K-562 leukemia. The following applies: 10 µM unless noted.
For the next test, the system named is MALME-3M melanoma. The settings on record: 10 µM unless noted.
For another test, the system named is MDA-MB-231 breast. The settings on record: 10 µM unless noted.
For a further test, the system named is RXF 393 renal. The settings on record: 10 µM unless noted.
The next test concerns SF-268 CNS. The following applies: 10 µM unless noted.
A further test deals with SF-295 CNS. The following applies: 10 µM unless noted.
The test system of a further test is SF-539 CNS. The settings on record: 10 µM unless noted.
In a further test the test system is M14 melanoma. The settings on record: 10 µM unless noted.
Another test concerns COLO 205 colon. The settings on record: 10 µM unless noted.
In a further test the test system is UACC-257 melanoma. The settings on record: 10 µM unless noted.
The subject of another test is NCI-H522 lung. The following applies: 10 µM.

As for `COc1c(Br)cc(C(c2cc(Br)c(OC)c(Br)c2)c2ccccc2C(=O)O)cc1Br`, the growth in the test on NCI-H23 lung was 97.3%; in the test with NCI-H226 lung it was 99.8%; in the test on NCI-H322M lung, 102%; in the test on HOP-62 NSCLC, 94.1%; with NCI-H460 lung, 105%; in the test on HOP-92 NSCLC, 55.7%. Moreover, the growth in the test with A549/ATCC NSCLC is 98.7%; in the test with 786-0 renal, 100%; in the test with DU-145 prostate, 111%; in the test on K-562 leukemia it was 89.6%; with MALME-3M melanoma it was 91.3%; in the test with MDA-MB-231 breast, 102%. In addition, the growth in the test with RXF 393 renal is 107%; with SF-268 CNS, 98.8%; with SF-295 CNS it was 96%; in the test on SF-539 CNS, 92.2%; in the test with M14 melanoma, 95.4%.
For the molecule `Cc1ncc(C(=O)Nc2ccc(CN3CCN(C)CC3)c(C(F)(F)F)c2)cc1C#Cc1cncc2ncccc12`, the growth with NCI-H23 lung is 45.7%; in the test with NCI-H226 lung it was 46.7%; in the test with NCI-H322M lung, 51%; in the test with HOP-62 NSCLC, 59.4%; with NCI-H460 lung it was 61%; in the test with HOP-92 NSCLC, 60.3%. For the same molecule, the growth in the test on 786-0 renal was -85.8% (active); with COLO 205 colon, 32.2%; in the test on DU-145 prostate, 66.9%; with K-562 leukemia, -10.7% (active); in the test with MALME-3M melanoma, 0.477% (active); in the test with MDA-MB-231 breast it was 21.3%. Besides, the growth in the test with RXF 393 renal was 36.7%; in the test on SF-268 CNS it was 57.7%; in the test on SF-295 CNS, 82.6%; in the test with SF-539 CNS it was 67%; in the test on M14 melanoma it was 5.36% (active).
For `CN1C(=O)C(C2=NN(C=O)C(c3ccc(F)cc3)C2)C(=O)N(C)C1=O` (centres undefined), the growth in the test with NCI-H23 lung was 99%; in the test on NCI-H226 lung it was 85.2%; with NCI-H322M lung, 106%; in the test with HOP-62 NSCLC, 84.4%; with NCI-H460 lung, 102%; with HOP-92 NSCLC, 91.7%. The growth in the test with A549/ATCC NSCLC was 74.7%; in the test with 786-0 renal, 100%; with DU-145 prostate it was 106%; in the test on K-562 leukemia, 94.2%; with MALME-3M melanoma, 95.8%; with MDA-MB-231 breast it was 106%. Moreover, the growth in the test on RXF 393 renal is 95.5%; in the test on SF-268 CNS it was 96.9%; in the test with SF-295 CNS, 99.2%; in the test on SF-539 CNS, 102%; with UACC-257 melanoma it was 69.3%; in the test with M14 melanoma it was 98.5%.
As to `CC(=O)/C(=C/c1ccc(Cl)cc1)C(=O)c1ccccc1`, the growth in the test on NCI-H23 lung was 88.6%; in the test on NCI-H226 lung it was 107%; with NCI-H322M lung, 101%; in the test on HOP-62 NSCLC, 95.5%; in the test on NCI-H460 lung, 99.7%; in the test with HOP-92 NSCLC, 62.5%. For the same molecule, the growth in the test on A549/ATCC NSCLC is 94.8%; with 786-0 renal it was 93.9%; in the test with DU-145 prostate it was 99.6%; with K-562 leukemia it was 61.8%; with MALME-3M melanoma, 103%; in the test on MDA-MB-231 breast it was 96.1%. The growth is 100% with RXF 393 renal; 82.8% in the test with SF-268 CNS; 60.2% in the test with SF-295 CNS; 101% in the test with SF-539 CNS; 86% with M14 melanoma.
As to `COc1cc(/C=N/OC(=O)Nc2ccccc2)cc(OC)c1OC`, the growth in the test with NCI-H23 lung is 107%; in the test on NCI-H226 lung it was 96%; with NCI-H322M lung it was 92.2%; with HOP-62 NSCLC, 93.9%; with NCI-H460 lung, 109%; in the test with HOP-92 NSCLC, 74.6%. Also, the growth in the test on 786-0 renal was 103%; with COLO 205 colon it was 107%; in the test on DU-145 prostate, 115%; in the test with K-562 leukemia, 107%; in the test with MALME-3M melanoma, 97.9%; in the test on MDA-MB-231 breast it was 92.6%. The growth in the test on RXF 393 renal is 121%; with SF-268 CNS it was 107%; in the test with SF-295 CNS it was 129%; with SF-539 CNS, 100%; in the test with UACC-257 melanoma it was 105%; in the test with M14 melanoma, 107%.
Regarding `CC(C)Cn1cnc2c(NCn3nc(-c4cc(Cl)cc(Cl)c4Cl)n(/N=C/c4ccc(Cl)cc4)c3=S)nc3ccccc3c21`, the growth is 80.9% with NCI-H23 lung; 73.4% in the test with NCI-H226 lung; 81.6% in the test on NCI-H322M lung; 79.4% with HOP-62 NSCLC; 99.1% with NCI-H460 lung; 45% in the test on HOP-92 NSCLC. The growth in the test on A549/ATCC NSCLC is 77.9%; with 786-0 renal, 90.7%; in the test with DU-145 prostate it was 106%; in the test on K-562 leukemia, 53.8%; with MALME-3M melanoma, 109%; in the test with MDA-MB-231 breast, 73.4%. The growth in the test with RXF 393 renal was 80.7%; in the test on SF-268 CNS, 102%; with SF-295 CNS, 71.9%; with SF-539 CNS, 90.4%; in the test with UACC-257 melanoma, 77.2%; with M14 melanoma it was 104%.
In the case of `Nc1nc2c(c(=O)[nH]1)C1(C(=O)Nc3ccccc31)c1c(nc(N)[nH]c1=O)N2`, the growth in the test with NCI-H23 lung is 106%; in the test on NCI-H226 lung it was 91.5%; in the test on NCI-H322M lung, 98.1%; with HOP-62 NSCLC, 101%; in the test with NCI-H460 lung, 104%; in the test on HOP-92 NSCLC, 96.2%. Besides, the growth in the test on A549/ATCC NSCLC is 112%; in the test with 786-0 renal, 108%; in the test on DU-145 prostate, 108%; with K-562 leukemia it was 115%; in the test on MALME-3M melanoma, 99.9%; with MDA-MB-231 breast it was 98.7%. Moreover, the growth was 96.6% in the test with RXF 393 renal; 104% with SF-268 CNS; 101% in the test with SF-295 CNS; 106% in the test with SF-539 CNS; 110% in the test with UACC-257 melanoma; 99.3% with M14 melanoma.
Consider `O=C(NCCCl)NCCN1c2nc3ccccc3cc2Sc2cc3ccccc3nc21`, for which the growth with NCI-H23 lung was 39.1%; in the test on NCI-H226 lung, 63.5%; in the test on NCI-H322M lung, 107%; in the test on HOP-62 NSCLC it was 51.7%; in the test with HOP-92 NSCLC it was -5.57% (active); in the test with NCI-H522 lung it was 55.4%. In addition, the growth is 57.9% with 786-0 renal; 73.8% with COLO 205 colon; 21.5% in the test on K-562 leukemia; 60.4% in the test on MALME-3M melanoma; 39.5% in the test with MDA-MB-231 breast; 44.2% in the test on SF-268 CNS. Moreover, the growth was 409% with SF-295 CNS, 38.3% with SF-539 CNS, 65.8% with UACC-257 melanoma and 69.2% in the test with M14 melanoma.
